Only some compounds are listed: those with a hit (about 3.1% of all), similar ones and a draw of the others.
PP5 primary – inhibitors of human protein phosphatase 5 (PP5) | P53041 | purified PP5c, OMFP substrate fluorescence | inhibition, % at 6.7 µM | 320,000 compounds, 0.18% hits;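 active = inhibition above the campaign's mean inhibition across all tested compounds plus 3 SD, cut at about 9.5% in these data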;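 note: 0% = DMSO only and 100% = 100 µM cantharidin control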
Target sequence (P53041 whole entry, looked up): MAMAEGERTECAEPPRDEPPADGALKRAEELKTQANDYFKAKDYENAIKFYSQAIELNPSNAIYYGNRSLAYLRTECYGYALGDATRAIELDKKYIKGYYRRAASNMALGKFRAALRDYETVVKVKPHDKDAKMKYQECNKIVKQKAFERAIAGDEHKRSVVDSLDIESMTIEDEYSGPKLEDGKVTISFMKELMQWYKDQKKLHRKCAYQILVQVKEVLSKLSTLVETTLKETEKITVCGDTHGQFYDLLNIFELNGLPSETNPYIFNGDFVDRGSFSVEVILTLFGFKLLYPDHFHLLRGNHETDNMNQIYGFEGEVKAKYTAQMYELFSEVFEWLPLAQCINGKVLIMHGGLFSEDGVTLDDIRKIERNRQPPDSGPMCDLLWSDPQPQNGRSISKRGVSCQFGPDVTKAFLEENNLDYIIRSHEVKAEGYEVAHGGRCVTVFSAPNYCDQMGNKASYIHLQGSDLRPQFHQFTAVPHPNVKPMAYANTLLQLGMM
Beta cell apopt – beta cell apoptosis inhibition. INS-1E cytokine-induced death, ATP luminescence, 48 h; percent of positive-control rescue, neutral wells zero. AID 435005. protection from apoptosis, % (no concentration beside the values). 300,000 compounds, 0.8% hits;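 active = Every replicate reaches about 75%, or at least half do and their mean reaches it too, limit read from the data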;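 note: 0% = cytokine-treated negative control wells and 100% = positive control rescue; higher means more ATP so stronger rescue from cytokine killing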
PP1 counter – PP1-alpha (human) inhibition in PP5 counter-screen; P62136; inhibition, % at 6.7 µM; purified PP1alpha, OMFP fluorescence; 320,000 compounds, 0.9% hits;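 active = inhibition above the mean inhibition of all tested compounds plus 3 SD, computed separately for each screening campaign, cut at about 15% in these data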
SKKanGAS inh – inhibitors of SKKanGAS S. pyogenes growth in kanamycin (SK-promoter or general growth effect); BacTiter-Glo, 6 h; 300,000 compounds, 1.3% hits; inhibition, % at 7.5 µM;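 active = mean replicate score, as percent of positive control median, at least 50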;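 note: strain carries kanamycin resistance gene driven by streptokinase promoter and grows in 40 µg/ml kanamycin; loss of luminescence reflects streptokinase promoter inhibition or plain growth inhibition; 0% = median of DMSO wells and 100% = positive control at its reference dose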
CSC inhib – cancer stem cell inhibition. cancer stem cell-like cells viability, luminescence. inhibition, % at 7.5 µM. 300,000 compounds, 1.1% hits. AID 2717; in the data active = inhibition above about 75%; tested in HMLE shEcad cells
* = called active by the depositor; u = inconclusive; x = no result given.

SMILES	PP5 primary	Beta cell apopt	PP1 counter	SKKanGAS inh	CSC inhib
COc1ccc(-n2cc(-c3ccc(C)cc3)[n+]3c2SCC3)cc1	2	113*	-1	-14	25
COCCCN(C(=O)c1cc(C)oc1C)c1c(N)n(CC(C)C)c(=O)[nH]c1=O	-1	3	-5	x	-17
CNCc1ccccc1Sc1ccc(O)c(O)c1	0	-1	-1	5	85*
C(=N\Nc1nc(-c2ccccn2)nc2ccccc12)/c1ccccc1	3	92*	-2	98*	83*
CC1Cc2ccccc2N1C(=S)NC(=O)c1ccc(Cl)cc1Cl (stereo not given)	0	14	-2	61*	20
CCC1(c2ccc(F)cc2)NC(=O)N(CC(=O)Nc2ccc(-c3nc4ccc(C)cc4s3)cc2)C1=O (stereo not given)	3	92*	-2	31	22
COC(=O)c1c(NS(=O)(=O)c2ccc3ccccc3c2)sc2c1CCCC2	4	0	0	32	47
COC(=O)c1cnn(-c2nc(OC)cc(OC)n2)c1C	0	-3	-2	-1	-5
CCN(CC)CCN(C(=O)c1cc2c(ccc3ccccc32)oc1=O)c1nc2cc3c(cc2s1)OCCO3	4	102*	11	2	91*
CSc1ccccc1OCc1cc(C(=O)N2CCc3c(Cl)cccc3C2)no1	0	79*	-1	14	14
CC(C)c1ccc(O)c(NC(=S)NC(=O)c2cccnc2)c1	2	3	-1	-10	30
CC1CC(C)CN(C(=O)c2cc3cc(Br)cc(Br)c3o2)C1 (stereo not given)	1	9	8	43	89*
O=[N+]([O-])c1ccccc1N/N=C/c1cccc(O)c1O	-1	20	5	5	86*
CCCn1c(=O)c(C(=O)NNC(=O)c2ccc(Cl)cc2Cl)c(O)c2ccccc21	2	-3	2	70*	29
CC(=O)CCc1c(C)nc2ccc(C)cc2c1Cl	2	0	3	15	-1
Cc1nc(SCC(=O)NCc2ccco2)c2c(=O)n(C)c(=O)n(CC(C)C)c2n1	-1	3	-3	5	-5
O=C(N[C@@H](Cc1ccccc1)C(=O)OCc1ccccc1)c1nc[nH]c1C(=O)NC(c1ccccc1)c1ccccc1	5	-7	17*	12	-1
CC(Oc1cccc(Cl)c1)C(=O)Nc1cc(S(=O)(=O)N2CCOCC2)ccc1N1CCCCC1 (stereo not given)	3	110*	1	36	-3
COc1ccc(NC(=O)c2c(Nc3ccccc3)sc(C(=O)c3ccc(F)cc3)c2N)cc1	3	104*	6	-2	38
CCCNC(=O)c1ccc2c(=O)c(O)c(-c3ccc(Cl)c([N+](=O)[O-])c3)[nH]c2c1	0	79*	4	2	-16
Cc1ccccc1-n1c(SCC(=O)N/N=C/C=C/c2ccccc2[N+](=O)[O-])nc2ccccc2c1=O	-2	16	17*	7	u
O=C(Nc1ccc(S(=O)(=O)Nc2ncccn2)cc1)c1cccc(S(=O)(=O)N2CCCC2)c1	-2	0	0	-14	-10
CSc1nc2ccsc2c(=O)n1-c1ccccn1	1	-5	-2	1	-1
CCOC(=O)c1sc(-c2ccc(C(F)(F)F)cc2)nc1O	-1	-17	17*	29	1
COc1cc(OC)cc(C(=O)NCC(=O)NCC(c2ccco2)N2CCCCC2)c1 (stereo not given)	-1	0	-2	x	x
SMILES	PP5 primary	Beta cell apopt	PP1 counter	SKKanGAS inh	CSC inhib
O=C(COc1ccc(Cl)cc1)Nc1ccccc1C(=O)NCc1cccnc1	2	-6	2	-4	0
COc1ccc(CN2CCN(CCSc3ccc(C)cc3)CC2)c(OC)c1OC	1	123*	3	-1	36
COc1cc(-c2nc3ccc4ccccc4c3c3c2CCC3)ccc1O	2	2	-14	29	78*
O=c1c2oc3ccccc3c2ncn1Cc1ccc(Cl)cc1	1	-6	2	8	10
COc1ccc(C2c3ccc(O)cc3Oc3ncn(Cc4ccco4)c(=N)c32)cc1OC (stereo not given)	0	0	-2	-2	26
COc1ccc2ccccc2c1/C=N\NC(=O)c1cccnc1	-1	x	-2	-2	-11
O=C(Nc1cccc(F)c1)c1ccccc1	0	-2	1	1	-12
Cn1cccc1CC(=O)NNC(=S)NC(=O)c1ccc(F)cc1	3	1	0	65*	3
CCc1cc(CNC(=O)C2CCC(=O)N(CCc3cccc(F)c3)C2)on1 (stereo not given)	x	x	x	0	x
O=S(Cc1ccc(Br)cc1)Cc1nnc(SCc2ccc(Br)cc2)n1-c1ccccc1 (stereo not given)	-1	42	9	-4	-8
Clc1cccc(-c2ccc(CNCc3ccccn3)o2)c1	2	-1	2	15	2
O=C1CC2(CCCC2)C(=O)N1c1ccc(S(=O)(=O)NCC2CC2)cc1Cl	0	-4	0	1	-1
Clc1cccc(-c2nc(NCCCN3CCOCC3)c3ccccc3n2)c1	5	-2	-1	14	91*
Cc1ccc(NC(=O)NCC2CCN(Cc3cccc(Cl)c3)CC2)cc1Cl	1	120*	3	12	u
Cn1c(=O)c2sccc2n2c(CCCC(=O)N3CCCCC3)nnc12	-1	1	0	-3	-5
CN1/C(=C\C(=O)Nc2ccc(Cl)cc2)C(C)(C)c2ccccc21	6	-2	-2	69*	61
CCCCN(C(=O)CSCC(=O)Nc1ccc(C)cc1)c1c(N)n(Cc2ccccc2)c(=O)[nH]c1=O	1	-6	0	-1	3
O=C(NCc1cccs1)c1cc(-c2ccc(O)cc2)on1	-3	9	0	-1	47
Cc1cc(C)n2nc(SCC(=O)N3CCC(C)CC3)nc2n1	x	0	x	x	7
COc1ccc(S(=O)(=O)N(C)CC(=O)NCCN2CCOCC2)cc1C	-1	-1	-2	-2	-28
CCCCc1nc2cc(C(=O)N3CCC(OCCOC)CC3)ccc2o1	-1	-6	-2	63*	-3
O=C(CN(c1ccc(Br)cc1)S(=O)(=O)c1ccc(Cl)c([N+](=O)[O-])c1)NCCc1ccccc1	1	3	3	6	23

Compound activity from PubChem.
